Source: PubChem BioAssay (NCI)
About 83,000 compounds went through this panel and 20% of them were active in at least one assay; those are over-represented in the sample as a whole.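 Single-concentration screen, 48 h exposure, 96-well plates. Endpoint: percent growth. Below 10 = active.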 Values without a mark were called inactive. Calls of active or inactive are those of the source.

Columns and labels:
Experiment in all cases: NCI-60 one-dose screen, 48 h (100 = growth as untreated, 0 = no growth, -100 = all killed)
[1] = system: RPMI-8226 leukemia; conditions: 10 µM unless noted
[2] = system: OVCAR-8 ovarian; conditions: 10 µM unless noted
[3] = system: OVCAR-5 ovarian; conditions: 10 µM unless noted
[4] = system: OVCAR-4 ovarian; conditions: 10 µM unless noted
[5] = system: SK-OV-3 ovarian; conditions: 10 µM unless noted
[6] = system: IGROV1 ovarian; conditions: 10 µM unless noted
[7] = system: OVCAR-3 ovarian; conditions: 10 µM unless noted
[8] = system: HS 578T breast; conditions: 10 µM unless noted
[9] = system: NCI/ADR-RES ovarian; conditions: 10 µM unless noted
[10] = system: T-47D breast; conditions: 10 µM unless noted
[11] = system: BT-549 breast; conditions: 10 µM unless noted
[12] = system: MDA-MB-435 melanoma; conditions: 10 µM unless noted
[13] = system: SW-620 colon; conditions: 10 µM unless noted
[14] = system: MCF7 breast; conditions: 10 µM
[15] = system: HCT-116 colon; conditions: 10 µM unless noted
[16] = system: HCC-2998 colon; conditions: 10 µM unless noted
[17] = system: KM12 colon; conditions: 10 µM unless noted

**Q.** How did the growth [1] turn out when `O=C(NCCCN1CCC(N2CCCCC2)CC1)C1=Cc2cc(Br)ccc2OC1` was run?
**A.** 30.3%

**Q.** And the growth [2]?
**A.** 19%

**Q.** What about the growth [3] of the same molecule?
**A.** 77%

**Q.** And the growth [4]?
**A.** 45.5%

**Q.** What about the growth [5] of the same molecule?
**A.** 86.4%

**Q.** What about the growth [6] of the same molecule?
**A.** 33.3%

**Q.** What about the growth [7] of the same molecule?
**A.** 48.6%

**Q.** What about the growth [8] of the same molecule?
**A.** 55.8%

**Q.** What about the growth [9] of the same molecule?
**A.** 38.9%

**Q.** And the growth [10]?
**A.** 44.8%

**Q.** What about the growth [11] of the same molecule?
**A.** 90%

**Q.** What about the growth [12] of the same molecule?
**A.** 51.3%

**Q.** And the growth [13]?
**A.** 56.2%

**Q.** What about the growth [14] of the same molecule?
**A.** 25.5%

**Q.** What about the growth [15] of the same molecule?
**A.** 37%

**Q.** And the growth [16]?
**A.** 20.4%

**Q.** What about the growth [17] of the same molecule?
**A.** 12.4%

**Q.** With `O=S1(=O)N(Cc2ccccc2)[C@@H](Cc2ccccc2)C2O[C@H]2[C@H](Cc2ccccc2)N1Cc1ccccc1` (some centres not stated) as the molecule, how does the growth [1] read?
**A.** 27.9%

**Q.** And the growth [2]?
**A.** 52.4%

**Q.** And the growth [3]?
**A.** 93.5%

**Q.** And the growth [4]?
**A.** 6.6% (active)

**Q.** What about the growth [5] of the same molecule?
**A.** 47%

**Q.** What about the growth [6] of the same molecule?
**A.** 60.6%

**Q.** And the growth [7]?
**A.** 62.8%

**Q.** And the growth [8]?
**A.** 98.9%

**Q.** What about the growth [9] of the same molecule?
**A.** 40%

**Q.** What about the growth [10] of the same molecule?
**A.** 32.5%

**Q.** What about the growth [11] of the same molecule?
**A.** 63.1%

**Q.** What about the growth [12] of the same molecule?
**A.** 60.1%

**Q.** What about the growth [13] of the same molecule?
**A.** 50.6%

**Q.** What about the growth [15] of the same molecule?
**A.** 17%

**Q.** What about the growth [16] of the same molecule?
**A.** 61.4%

**Q.** What about the growth [17] of the same molecule?
**A.** 40.2%

**Q.** Which results are given for `COc1cc(C2C(C#N)=C(N)OC3=C2C(=O)c2ccccc2C3=O)cc(OC)c1OC` (configuration not stated)?
**A.** growth [1]: 18.5%; growth [2]: 17.4%; growth [3]: 44%; growth [4]: 74.1%; growth [5]: 29.9%; growth [6]: 47.7%; growth [7]: 3.34% (active); growth [8]: 8.28% (active); growth [9]: 70.5%; growth [10]: 67.3%; growth [12]: -19.7% (active); growth [13]: 21.5%; growth [14]: 18.9%; growth [15]: 19.1%; growth [16]: 30.4%; growth [17]: 13.1%

**Q.** How did the growth [1] turn out when `COc1ccc(Nc2cc(C)nc(NCc3ccccc3)n2)cc1` was run?
**A.** 8.08% (active)

**Q.** And the growth [2]?
**A.** 24.1%

**Q.** And the growth [3]?
**A.** 62%

**Q.** What about the growth [4] of the same molecule?
**A.** 46.7%

**Q.** What about the growth [5] of the same molecule?
**A.** 92.5%

**Q.** What about the growth [6] of the same molecule?
**A.** 37.5%

**Q.** What about the growth [7] of the same molecule?
**A.** 6.99% (active)

**Q.** And the growth [8]?
**A.** 60.5%

**Q.** What about the growth [9] of the same molecule?
**A.** 77.8%

**Q.** What about the growth [10] of the same molecule?
**A.** 63%

**Q.** And the growth [11]?
**A.** 97.6%

**Q.** And the growth [12]?
**A.** 18.5%

**Q.** And the growth [13]?
**A.** 15%

**Q.** And the growth [14]?
**A.** 11.1%

**Q.** What about the growth [15] of the same molecule?
**A.** 15.4%

**Q.** And the growth [17]?
**A.** 5.56% (active)

**Q.** Which growth [1] does the source give for `CCN(CC)CCNC(=O)C(Cl)=C1C(Cl)=C(Cl)C(Cl)=C1Cl` here?
**A.** 30.6%

**Q.** What about the growth [2] of the same molecule?
**A.** 15.8%

**Q.** What about the growth [3] of the same molecule?
**A.** 120%

**Q.** What about the growth [4] of the same molecule?
**A.** 41.9%

**Q.** What about the growth [5] of the same molecule?
**A.** 58.7%

**Q.** What about the growth [6] of the same molecule?
**A.** 59.1%

**Q.** And the growth [7]?
**A.** 40.1%

**Q.** What about the growth [8] of the same molecule?
**A.** 82.2%

**Q.** What about the growth [9] of the same molecule?
**A.** 44.7%

**Q.** What about the growth [10] of the same molecule?
**A.** 56.6%

**Q.** And the growth [11]?
**A.** 33.3%

**Q.** What about the growth [12] of the same molecule?
**A.** 33.9%

**Q.** And the growth [13]?
**A.** 34.7%

**Q.** What about the growth [14] of the same molecule?
**A.** 28.7%

**Q.** What about the growth [15] of the same molecule?
**A.** 13.9%

**Q.** And the growth [17]?
**A.** 23.6%

**Q.** `O=C(c1ccccc1)N(C(=S)NCCc1ccc(Cl)cc1)c1ccccc1` was tested. Which growth [1] did it give?
**A.** -30.9% (active)

**Q.** And the growth [2]?
**A.** 105%

**Q.** And the growth [3]?
**A.** 91.2%

**Q.** What about the growth [4] of the same molecule?
**A.** 96.9%

**Q.** And the growth [5]?
**A.** 114%

**Q.** And the growth [6]?
**A.** 102%

**Q.** And the growth [7]?
**A.** 98%

**Q.** And the growth [8]?
**A.** 112%

**Q.** What about the growth [9] of the same molecule?
**A.** 99%

**Q.** What about the growth [10] of the same molecule?
**A.** 59.6%

**Q.** What about the growth [12] of the same molecule?
**A.** 84%

**Q.** What about the growth [13] of the same molecule?
**A.** 76.9%

**Q.** And the growth [14]?
**A.** 38.6%

**Q.** What about the growth [15] of the same molecule?
**A.** 62.2%

**Q.** And the growth [16]?
**A.** 101%

**Q.** `CC(C)C[C@H](C(=O)N[C@H](C(N)=O)C(C)C)N1CC=CCN(OCc2ccccc2)S1(=O)=O` was tested. Which growth [1] did it give?
**A.** 98.7% [2.5 µM]

**Q.** And the growth [2]?
**A.** 95.2% [2.5 µM]

**Q.** And the growth [3]?
**A.** 95.2% [2.5 µM]

**Q.** And the growth [4]?
**A.** 109% [2.5 µM]

**Q.** What about the growth [5] of the same molecule?
**A.** 88.3% [2.5 µM]

**Q.** What about the growth [6] of the same molecule?
**A.** 107% [2.5 µM]

**Q.** What about the growth [7] of the same molecule?
**A.** 112% [2.5 µM]

**Q.** What about the growth [8] of the same molecule?
**A.** 107% [2.5 µM]

**Q.** What about the growth [9] of the same molecule?
**A.** 95.6% [2.5 µM]

**Q.** What about the growth [10] of the same molecule?
**A.** 95.7% [2.5 µM]

**Q.** What about the growth [11] of the same molecule?
**A.** 98.5% [2.5 µM]

**Q.** What about the growth [12] of the same molecule?
**A.** 115% [2.5 µM]

**Q.** What about the growth [13] of the same molecule?
**A.** 102% [2.5 µM]

**Q.** What about the growth [15] of the same molecule?
**A.** 83.2% [2.5 µM]

**Q.** What about the growth [17] of the same molecule?
**A.** 114% [2.5 µM]

**Q.** What does the source list for `O=C(COc1cc(O)c2c(=O)cc(-c3ccccc3)oc2c1)Nc1ccccc1C(F)(F)F`?
**A.** growth [1]: 54.8%; growth [2]: 29%; growth [3]: 62.9%; growth [4]: -50.1% (active); growth [5]: 44.1%; growth [6]: 40.3%; growth [7]: -2.06% (active); growth [8]: 15.5%; growth [9]: 51.2%; growth [10]: 14.3%; growth [12]: 78%; growth [13]: 21.8%; growth [14]: 49.8%; growth [15]: 5.84% (active); growth [16]: 90%; growth [17]: 68.5%

**Q.** Which growth [1] does the source give for `CCOc1cccc(/C=N/NC(=O)C(=O)Nc2cccc(C(F)(F)F)c2)c1O` here?
**A.** 29%

**Q.** What about the growth [2] of the same molecule?
**A.** 25.6%

**Q.** And the growth [3]?
**A.** 47.4%

**Q.** And the growth [4]?
**A.** 31%

**Q.** And the growth [5]?
**A.** 49.2%

**Q.** And the growth [6]?
**A.** 25.3%

**Q.** And the growth [7]?
**A.** 29.3%

**Q.** What about the growth [8] of the same molecule?
**A.** 69.3%

**Q.** What about the growth [9] of the same molecule?
**A.** 9.74% (active)

**Q.** And the growth [10]?
**A.** 30.9%

**Q.** And the growth [12]?
**A.** 49.6%

**Q.** What about the growth [13] of the same molecule?
**A.** 32%

**Q.** And the growth [14]?
**A.** 11.8%

**Q.** What about the growth [15] of the same molecule?
**A.** 32%

**Q.** What about the growth [16] of the same molecule?
**A.** 5.43% (active)
